From PubChem BioAssay (NCATS)
Inconclusive results are not listed. Calls of active or inactive are those of the source. Calls follow the shape of the dose curve; as a rule, active = well fitted inhibition curve with a large enough effect in the signal ratio, with a control signal flat (not every such curve was filed as active); inconclusive = small, poorly fitted or top-dose-only effect, or effect the other way, or a change in a side signal; inactive = flat fitted curve, though single readings scatter; the % refers to the signal ratio.

Assay: qHTS Assay for Identification of Small Molecule Antagonists for NFkB Signaling Pathway (AID 895)
Details: NFkB beta-lactamase reporter cells, FRET ratio 460/530; series mostly up to 38.3 µM; activity change, negative = inhibition: at the top concentration
Method: NIH Molecular Libraries Screening Centers Network [MLSCN]
NIH Chemical Genomics Center [NCGC]
The TNF alpha/NFkB signaling pathway was assayed in NFkB-bla cells (Invitrogen), a ME-180 cervical carcinoma line containing a stably integrated beta-lactamase reporter gene controlled by a NFkB response element. […] The assay was screened at the EC50 of TNF alpha activation to identify inhibitors of TNF alpha/NFkB signaling.
NCGC Assay Protocol Summary:
Cells were trypsinized, washed in assay medium (AM, OPTI MEM with 0.5% fetal bovine serum, 0.1 mM nonessential amino acids, 1 mM sodium pyruvate, 10mM HEPES pH 7.3, 100U/ml penicillin, and 100 ug/ml streptomycin) and plated at 1000 cells/5 uL/well into black clear-bottom 1536 well plates. After an overnight incubation at 37 C and 5% CO2, 23 nL of compound were delivered by a pin tool, 1 uL of TNF alpha (10 pM final concentration in AM) was added and plates were incubated at 37 C for 5 hrs. One uL of LiveBLAzerTM detector mix (Invitrogen) was added, the plates incubated at room temperature for 2 hrs, and fluorescence intensity at 460 and 530 nm emission was measured at 405 nm excitation by an Envision (Perkin Elmer).
% is scaled to controls: 0 for no effect and ±100 for the full control effect; potency is read from the fitted curve at half-maximal effect.

Q: For `Clc1cc(I)cc(Cl)c1NC1=NCCN1`, which “activity change, negative = inhibition” value is on record?
A: -21.6% (inactive)

Q: Which “activity change, negative = inhibition” value does the source give for `C[N+](C)(C)CCOC(=O)CBr` here?
A: -27.3% (inactive)

Q: Which “activity change, negative = inhibition” value does the source give for `O=S1(=O)N(CCN2CC=C(c3c[nH]c4cc(F)ccc34)CC2)c2cccc3c2N1CCC3` here?
A: -6.83% (inactive)

Q: With `NCCc1ccc(S(=O)(=O)F)cc1` as the molecule, how does the “activity change, negative = inhibition” value read?
A: 0.32% (inactive)

Q: For `OCc1cnc[nH]1`, which “activity change, negative = inhibition” value is on record?
A: -4.36% (inactive)

Q: Which Potency does the source give for `CCCn1c(=O)c2[nH]c(C3CCCC3)nc2n(CCCOC(=O)c2ccc(S(=O)(=O)F)cc2)c1=O` here?
A: 10 µM (active)

Q: For `NCCc1c[nH]c2ccc(C(N)=O)cc12`, which “activity change, negative = inhibition” value is on record?
A: -8.05% (inactive)

Q: Which Potency does the source give for `COc1ccc2[nH]c3c(c2c1)CCNC3` here?
A: 5.01 µM (active)

Q: With `Cc1[nH]c2ccc(O)cc2c1CCN` as the molecule, how does the “activity change, negative = inhibition” value read?
A: -11.8% (inactive)

Q: For `CC(C)NP(=O)(NC(C)C)OP(=O)(NC(C)C)NC(C)C`, which “activity change, negative = inhibition” value is on record?
A: 8.52% (inactive)

Q: With `O=P(O)(O)C(Cl)(Cl)P(=O)(O)O` as the molecule, how does the “activity change, negative = inhibition” value read?
A: 4.49% (inactive)

Q: For `N#CCCN`, which “activity change, negative = inhibition” value is on record?
A: -2.13% (inactive)

Q: Which “activity change, negative = inhibition” value does the source give for `O=[N+]([O-])c1cc(O)c(O)c([N+](=O)[O-])c1` here?
A: -1.37% (inactive)

Q: With `NC(=O)CI` as the molecule, how does the “activity change, negative = inhibition” value read?
A: -8.17% (inactive)

Q: With `C[C@@H]1[C@@H]2Cc3ccc(O)cc3[C@@]1(C)CCN2CC1CC1` as the molecule, how does the “activity change, negative = inhibition” value read?
A: 2.62% (inactive)

Q: Which “activity change, negative = inhibition” value does the source give for `NNC(=O)c1ccc(O)cc1` here?
A: 19% (inactive)

Q: For `O=C(O)c1cc[c]([Hg][Cl])cc1`, which “activity change, negative = inhibition” value is on record?
A: 18% (inactive)

Q: With `Clc1ccc(N2C[C@H]3CC[C@@H](C2)N3)nn1` as the molecule, how does the “activity change, negative = inhibition” value read?
A: -3.34% (inactive)

Q: For `CCCN(CCC)C1Cc2cc(OC)c(OC)cc2C1`, which “activity change, negative = inhibition” value is on record?
A: -25.7% (inactive)

Q: For `CCCN(CCC)CCc1c[nH]c2ccc(C(N)=O)cc12`, which “activity change, negative = inhibition” value is on record?
A: -12.4% (inactive)

Q: Which “activity change, negative = inhibition” value does the source give for `NC(=O)c1cc(N2CC2)c([N+](=O)[O-])cc1[N+](=O)[O-]` here?
A: -6.61% (inactive)

Q: With `O=C1C=CC(=O)C=C1` as the molecule, how does the “activity change, negative = inhibition” value read?
A: -13.3% (inactive)
